Measurements as given in PubChem BioAssay.

Legend:
[1] = system: Botulinum neurotoxin type F light chain protease (Clostridium botulinum); experiment: Botulinum neurotoxin type F light chain protease inhibition, multiplex microsphere flow cytometry, validation set (AID 588459); settings: multiplex microsphere protease substrate cleavage assay, at 10 µM, stronger effect = higher value
[2] = target: Botulinum neurotoxin type A (Clostridium botulinum) (UniProt P0DPI0); experiment: BoNT/A light chain protease inhibitors, biochemical, multiplex microsphere flow cytometry, validation set (AID 588460); settings: at 10 µM, stronger effect = higher value
[3] = target: Lethal factor (Bacillus anthracis) (UniProt P15917); experiment: Lethal factor protease inhibitors, Bacillus anthracis, multiplex microsphere cleavage assay, validation set (AID 588461); settings: flow cytometry, at 10 µM, stronger effect = higher value

Measured: inhibition

Botulinum neurotoxin type A (Clostridium botulinum), sequence (P0DPI0 whole entry, looked up): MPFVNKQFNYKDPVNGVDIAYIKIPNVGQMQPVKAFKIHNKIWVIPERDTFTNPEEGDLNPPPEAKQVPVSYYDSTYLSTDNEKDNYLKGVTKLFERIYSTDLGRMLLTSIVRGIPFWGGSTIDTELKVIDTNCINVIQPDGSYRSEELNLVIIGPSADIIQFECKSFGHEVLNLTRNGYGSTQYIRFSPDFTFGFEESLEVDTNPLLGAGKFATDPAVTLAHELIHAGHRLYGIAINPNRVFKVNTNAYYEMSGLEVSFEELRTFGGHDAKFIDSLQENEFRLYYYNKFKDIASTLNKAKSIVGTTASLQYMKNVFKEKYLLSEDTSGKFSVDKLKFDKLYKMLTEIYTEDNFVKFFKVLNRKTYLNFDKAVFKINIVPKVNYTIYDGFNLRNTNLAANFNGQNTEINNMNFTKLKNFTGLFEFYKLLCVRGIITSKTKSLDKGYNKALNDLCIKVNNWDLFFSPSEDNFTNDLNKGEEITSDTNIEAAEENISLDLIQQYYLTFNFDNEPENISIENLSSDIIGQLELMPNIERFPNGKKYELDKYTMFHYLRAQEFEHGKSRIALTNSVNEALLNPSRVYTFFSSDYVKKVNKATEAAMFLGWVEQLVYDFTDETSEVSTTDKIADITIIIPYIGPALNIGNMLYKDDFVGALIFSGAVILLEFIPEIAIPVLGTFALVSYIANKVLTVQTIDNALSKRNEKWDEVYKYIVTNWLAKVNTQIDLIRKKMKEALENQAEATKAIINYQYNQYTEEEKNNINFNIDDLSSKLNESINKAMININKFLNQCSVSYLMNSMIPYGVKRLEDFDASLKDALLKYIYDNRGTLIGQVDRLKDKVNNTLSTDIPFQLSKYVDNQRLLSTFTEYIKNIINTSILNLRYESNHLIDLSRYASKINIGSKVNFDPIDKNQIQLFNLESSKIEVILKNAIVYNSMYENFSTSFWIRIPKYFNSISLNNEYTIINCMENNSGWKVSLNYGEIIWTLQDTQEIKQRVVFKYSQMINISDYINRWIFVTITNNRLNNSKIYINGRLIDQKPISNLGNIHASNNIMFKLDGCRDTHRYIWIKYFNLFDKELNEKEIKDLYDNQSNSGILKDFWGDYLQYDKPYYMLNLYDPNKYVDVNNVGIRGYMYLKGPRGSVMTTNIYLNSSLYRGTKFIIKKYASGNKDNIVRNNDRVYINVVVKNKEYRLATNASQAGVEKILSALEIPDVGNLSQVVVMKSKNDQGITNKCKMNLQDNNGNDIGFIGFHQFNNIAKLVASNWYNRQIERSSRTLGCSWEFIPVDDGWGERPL
Lethal factor (Bacillus anthracis), sequence (P15917 whole entry, looked up): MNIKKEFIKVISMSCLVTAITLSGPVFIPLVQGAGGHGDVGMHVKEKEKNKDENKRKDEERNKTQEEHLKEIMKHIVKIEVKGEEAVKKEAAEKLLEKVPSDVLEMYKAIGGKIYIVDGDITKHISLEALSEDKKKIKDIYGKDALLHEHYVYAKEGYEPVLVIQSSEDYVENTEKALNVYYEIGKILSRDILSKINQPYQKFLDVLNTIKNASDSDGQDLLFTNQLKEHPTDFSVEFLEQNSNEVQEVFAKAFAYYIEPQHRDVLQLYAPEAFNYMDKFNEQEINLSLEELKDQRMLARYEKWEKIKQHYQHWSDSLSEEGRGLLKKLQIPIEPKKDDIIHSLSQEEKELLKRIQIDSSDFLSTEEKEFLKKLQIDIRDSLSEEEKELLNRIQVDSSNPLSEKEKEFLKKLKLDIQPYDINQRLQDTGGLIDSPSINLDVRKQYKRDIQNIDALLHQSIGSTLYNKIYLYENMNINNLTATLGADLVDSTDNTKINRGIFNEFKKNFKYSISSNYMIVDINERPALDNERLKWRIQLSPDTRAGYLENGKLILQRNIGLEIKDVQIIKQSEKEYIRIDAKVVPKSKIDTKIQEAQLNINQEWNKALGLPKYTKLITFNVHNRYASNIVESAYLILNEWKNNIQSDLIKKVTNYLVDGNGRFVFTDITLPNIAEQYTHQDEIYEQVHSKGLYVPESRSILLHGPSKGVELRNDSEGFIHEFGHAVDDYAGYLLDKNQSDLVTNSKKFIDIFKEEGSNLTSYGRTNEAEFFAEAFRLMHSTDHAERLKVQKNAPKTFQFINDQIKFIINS

COc1ccc(NC(=S)N2CCN(CCN3C(=O)c4cccc5cccc(c45)C3=O)CC2)cc1
inactive: [1] 2.5% | [2] 1.6% | [3] -3.3%

O=C1Nc2ccc3sc4ccccc4c3c2C1=O
inactive: [1] -1.1% | [2] -0.8% | [3] 1.4%

CCOC(=O)[C@H]1O[C@@H]1C(=O)N[C@@H](CC(C)C)C(=O)NCCC(C)C
inactive: [1] 1.7% | [2] -1.4% | [3] -2.8%

O=C(Cc1ccccc1)NNC(=O)Cc1ccccc1
inactive: [1] 0.3% | [2] 1.7% | [3] -1.2%

O=C(NCC1CCCO1)c1ccc(OC2CCN(C(=O)C3CC3)CC2)cc1 (stereo not drawn)
inactive: [1] 0.8% | [2] 0.5% | [3] -2.8%

COc1cc2nc(N3CCN(C(=O)C4COc5ccccc5O4)CC3)nc(N)c2cc1OC (stereo not drawn)
inactive: [1] -0.3% | [2] 0% | [3] -2.9%

NC(N)=N/N=C/c1c(Cl)cccc1Cl
inactive: [1] -0.2% | [2] 0.6% | [3] 0.5%

Cc1cc(=O)oc2c(CN(C)Cc3ccccc3)c(O)ccc12
inactive: [1] -0.2% | [2] -0.7% | [3] -3.4%

O=C(NNC(=O)c1cccs1)c1ccco1
inactive: [1] 1.9% | [2] -2.8% | [3] 0.2%

NC(=O)c1c(-c2ccccc2)oc2ccc(O)cc12
inactive: [1] -1.9% | [2] -0.3% | [3] -5.1%

CC12CCC(C(=O)N3CCc4ccccc43)(CC1=O)C2(C)C (stereo not drawn)
inactive: [1] 0.6% | [2] -0.7% | [3] -0.2%
